Source: publication PMC4336329 (PLoS ONE, 2015)
Screen size: about 310,000 compounds; about 14,000 (4.5%) showed an effect of 50% or more. Effects have a minus sign here. The sample holds strong results, similar compounds and a random draw of the others, so the mix is not that of the screen.

biological target: human ether-à-go-go-related gene (hERG) potassium channel (human, UniProt Q12809); test: primary screen, population patch clamp on CHO cells stably expressing hERG; higher = less effect of the substance
Sequence (Q12809 whole entry, looked up): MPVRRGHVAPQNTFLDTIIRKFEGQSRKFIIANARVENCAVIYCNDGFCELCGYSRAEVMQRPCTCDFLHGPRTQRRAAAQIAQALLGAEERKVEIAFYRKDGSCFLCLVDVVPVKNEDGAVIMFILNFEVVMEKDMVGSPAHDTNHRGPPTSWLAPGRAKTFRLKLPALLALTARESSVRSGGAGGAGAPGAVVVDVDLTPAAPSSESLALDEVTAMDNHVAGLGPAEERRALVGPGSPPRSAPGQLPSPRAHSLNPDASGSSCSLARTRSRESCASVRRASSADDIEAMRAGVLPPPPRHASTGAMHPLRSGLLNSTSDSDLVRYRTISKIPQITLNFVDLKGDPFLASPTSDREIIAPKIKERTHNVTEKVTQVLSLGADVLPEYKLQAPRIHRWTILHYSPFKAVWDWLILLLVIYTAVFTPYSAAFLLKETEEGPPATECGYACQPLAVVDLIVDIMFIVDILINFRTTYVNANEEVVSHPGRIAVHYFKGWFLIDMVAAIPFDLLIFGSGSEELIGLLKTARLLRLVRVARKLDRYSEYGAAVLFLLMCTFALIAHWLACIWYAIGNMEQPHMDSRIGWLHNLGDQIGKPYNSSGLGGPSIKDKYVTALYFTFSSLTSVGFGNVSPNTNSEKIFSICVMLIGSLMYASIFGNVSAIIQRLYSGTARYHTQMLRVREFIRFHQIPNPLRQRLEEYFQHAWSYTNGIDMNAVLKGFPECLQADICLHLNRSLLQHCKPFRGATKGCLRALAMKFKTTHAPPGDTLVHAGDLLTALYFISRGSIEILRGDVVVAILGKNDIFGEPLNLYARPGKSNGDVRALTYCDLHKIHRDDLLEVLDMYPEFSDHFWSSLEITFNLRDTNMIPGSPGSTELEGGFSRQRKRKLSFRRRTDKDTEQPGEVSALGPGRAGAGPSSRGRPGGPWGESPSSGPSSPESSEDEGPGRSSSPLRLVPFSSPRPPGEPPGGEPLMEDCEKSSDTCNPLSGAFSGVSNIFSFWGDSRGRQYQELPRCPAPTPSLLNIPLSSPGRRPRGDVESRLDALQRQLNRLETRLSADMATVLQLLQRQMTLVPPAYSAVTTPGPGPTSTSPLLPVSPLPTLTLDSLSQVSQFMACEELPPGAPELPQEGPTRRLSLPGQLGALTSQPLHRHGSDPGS
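Also: peak tail current of the secondary pulse compared with the same well before compound.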

| SMILES | hERG current change (%, negative = inhibition) at 10uM [%] |
| --- | --- |
| COc1ccc(CCn2c(SCCN3CCCCC3)nc3ccccc3c2=O)cc1OC | -53.3 |
| CCC(CC)NC(=O)CCCSc1nc2ccccc2[nH]1 | 22.3 |
| N#CC1(NC(=O)COC(=O)c2cc(=O)[nH]c3ccccc23)CCCCC1 | 14 |
| Cc1ccc(Cn2c(=O)n(Cc3ccco3)c(=O)c3ccccc32)cc1 | 16.3 |
| COc1ccc(CCN(C)Cc2ccc(OCc3ccccc3)c(OC)c2)cc1OC | -74.3 |
| CC(C)OCCCNc1ncnc2c1nc1n2CCCC1 | -72.6 |
| COc1ccccc1NC(=S)N1C2CCC1CC(NC(=O)NC13CC4CC(CC(C4)C1)C3)C2 (stereo not shown) | -2.49 |
| Cc1ccc(-c2noc(C3CCCN(C(=O)c4ccccc4Br)C3)n2)cc1 (stereo not shown) | 0.00198 |
| Cc1nc2ccc(S(=O)(=O)NC(C(=O)N3CCCC3)C(C)C)cc2s1 (stereo not shown) | 7.12 |
| CC1CC(C)CN(C(=O)c2ccc(Br)c(S(=O)(=O)N3CCOCC3)c2)C1 (stereo not shown) | -26.6 |
| CS/C(=N/S(=O)(=O)c1ccc(C)cc1)c1ccccc1 | -3.56 |
| CCC(CC)C(=O)Nc1nnc(S(=O)(=O)N2CCc3ccccc32)s1 | 17.9 |
| CC(=O)Nc1ccc(/C=N/N2CCCCC2)cc1 | 16.5 |
| O=C(CN1CCCCC1)Nc1ccccc1NC(=O)CN1CCCCC1 | 3.83 |
| O=C(CCC(=O)c1ccc(Oc2ccccc2)cc1)Nc1ccc(Cl)cc1Cl | 5.46 |
| CC(=O)N1CCN(c2ccc([N+](=O)[O-])c(NCC3CCCO3)c2)CC1 (stereo not shown) | -18.3 |
| Cc1cc(C)cc(N(CCC#N)C(=O)CSc2n[nH]c(N)n2)c1 | 12.6 |
| O=C1Nc2ccc(Br)cc2/C1=C/C(=O)c1ccc2c(c1)OCO2 | 9.53 |
| COc1ccc(-c2noc(CCC(=O)NCCN(C)Cc3ccccc3)n2)cc1 | -30.5 |
| O=C1COc2ccc(C(=O)COC(=O)c3ncc(Cl)c(Cl)c3Cl)cc2N1 | 36.6 |
| Cc1cccc(C(=O)NC2CCN(S(=O)(=O)c3ccccc3)CC2)c1 | 3.41 |
| Cn1c(CN2CCCCC2)nc2cc(NC(=O)c3ccccc3Cl)ccc21 | -8.74 |

| SMILES | hERG current change (%, negative = inhibition) at 10uM [%] |
| --- | --- |
| COCCn1c(SCC(=O)Nc2ccccc2OC)nc2ccccc21 | -25.4 |
| COc1ccc(C2c3[nH]c4ccccc4c3CCN2CCCn2cccn2)cc1C (stereo not shown) | -38.9 |
| COc1ccc2c(c1)[nH]c1c(N3CCN(Cc4ccc5c(c4)OCO5)CC3)ncnc12 | -74 |
| O=C(C1CC(=O)N(c2ccc3c(c2)OCCO3)C1)N1CCN(Cc2ccccc2)CC1 (stereo not shown) | 0.404 |
| COc1ccc(C2Nc3ccccc3C(=O)N2c2ccccc2)cc1CN1CCOCC1 (stereo not shown) | -26.7 |
| Clc1ccc(-c2nnc(SCc3ccon3)o2)c(Cl)c1 | -33.9 |
| O=C(CCCN1C(=O)NC2(CCCC2)C1=O)N1CCN(S(=O)(=O)c2ccccc2)CC1 | 0.403 |
| O=C1N=C(N2CCN(Cc3ccccc3)CC2)S/C1=C/c1cccs1 | -41.1 |
| CCN1/C(=C/C=C/c2oc3ccc(-c4ccccc4)cc3[n+]2CC)Oc2ccc(-c3ccccc3)cc21.CCOS(=O)(=O)[O-] | -2.14 |
| Nc1ccc2c(c1)nnn2-c1ccccc1 | -7.35 |
| COc1cc(CN2CCC(C(=O)N3CCN(c4ccccc4F)CC3)CC2)ccc1O.O=C(O)C(=O)O | -19.9 |
| O=C(O)c1cc(OCc2ccccc2)cc(OCc2ccccc2)c1 | 10.8 |
| Cc1ccc(C2(C)NC(=O)N(CC(=O)NNC(=O)c3ccoc3C)C2=O)cc1 (stereo not shown) | 26.6 |
| Cc1cc(C)c2[nH]c(=O)c(CN(Cc3ccccc3)C(=S)NCCCN(C)C)cc2c1 | -52.8 |
| O=C(CCC(=O)c1ccc(F)cc1)Nc1cccc(C(F)(F)F)c1 | 7.22 |
| CN(C)C(=O)CSc1nc(-c2ccccc2)nc2c1CCCC2 | -5.09 |
| O=C(ON=C1CCN(c2ccc([N+](=O)[O-])cc2)CC1)c1ccccc1 | -47.5 |
| COc1cccc(-c2nc(N3CCCC3)c3ccccc3n2)c1O | -5.65 |
| CCOc1ccccc1NC(=O)CN1CCC(C(=O)c2ccc(F)cc2)CC1 | -20.9 |
| O=c1ccc(-c2ccccc2)nn1Cc1ccc(Cl)cc1 | 2.52 |
| COCCN(CC(=O)Nc1cc(Cl)ccc1-n1cncn1)Cc1nc2ccccc2c(=O)[nH]1 | -43 |
| O=C(COC(=O)c1cccc(Oc2ccccc2)c1)NCc1ccco1 | 3.19 |

| SMILES | hERG current change (%, negative = inhibition) at 10uM [%] |
| --- | --- |
| CCN(CC)CCn1c2c(c(SCC(=O)Nc3cc(OC)cc(OC)c3)nc1=O)CCC2 | -70.1 |
| CCN(CC)C(=O)N1CCc2ccccc21 | 0.177 |
| O=C(CSc1nnc(-c2ccncc2)n1Cc1ccco1)Nc1nccs1 | -27 |
| CCCC(c1nnnn1C(C)(C)C)N1CCN(C(=O)c2ccco2)CC1.Cl (stereo not shown) | -12.8 |
| CC(C)C[C@H](NC(=O)c1nc[nH]c1C(=O)NCc1ccccc1)C(=O)OCc1ccccc1 | -7.88 |
| CC(C)(C#CCN1CCCCC1)OCCOC(c1ccccc1)c1ccccc1.Cl | -21.3 |
| CCOC(=O)N1CCC(NC(=O)c2cc3c(=O)[nH]c4ccccc4c3n2C)CC1 | -3.23 |
| CC(=O)c1ccc(N(CC(=O)NCCc2ccccc2)C(=O)c2csnn2)cc1 | -52.4 |
| COc1ccc(C(=O)Nn2c(SCC(=O)NCC3CCCO3)nc3ccccc3c2=O)cc1 (stereo not shown) | 2.75 |
| CN(C/C=C/c1ccccc1)C1CCCCC1 | -21.7 |
| CC1C2CC(C(CN(C)C)/C2=N/O)C1(C)C (stereo not shown) | -9.04 |
| COc1ccc(C(=O)C2CCCN(Cc3cc(C)c(O)c(C)c3)C2)c(OC)c1 (stereo not shown) | -61 |
| COc1ccccc1N1CCN(C(=O)c2cn(-c3ccccc3)nc2-c2cccnc2)CC1 | -50.2 |
| Cc1ccc2cc(CCNC(=O)c3ccco3)c(=O)[nH]c2c1 | -13.6 |
| COC(=O)CC1C(=O)NCCN1C(=O)c1c(F)cccc1F (stereo not shown) | 14.5 |
| COc1ccc(CCNC(=O)/C=C\c2ccccc2)cc1OC | -7.74 |
| C=CCn1c(SCC(=O)Nc2cccc(C)c2)nnc1-c1cnccn1 | -71.9 |
| CCCCNC(=S)N(C)/N=C/c1ccc2c(c1)OCO2 | -50.1 |
| COc1ccccc1N1CCN(S(=O)(=O)c2ccc3c(c2)oc(=O)n3C)CC1 | 26 |
| O=[N+]([O-])c1ccc(N/N=C2/CCCCC2c2ccccn2)c([N+](=O)[O-])c1 (stereo not shown) | -56.3 |
| O=C(N/N=C/c1cn(-c2ccccc2)nc1-c1cccnc1)c1cccnc1 | -50.3 |
| Cc1ccc(NC(=O)C(C)Sc2nnc(-c3cccnc3)n2-c2ccccc2)cc1 (stereo not shown) | -81.4 |

| SMILES | hERG current change (%, negative = inhibition) at 10uM [%] |
| --- | --- |
| CCN(CC)CCn1c(NCc2cccc(OC)c2OC)nc2ccccc21 | -47 |
| COc1ccc(NC(=O)CN2CCC(C(N)=O)CC2)cc1 | 2.76 |
| COc1cc(CCC(=O)N2CCN(c3ccc(N4CCOCC4)nn3)CC2)cc(OC)c1OC | -9.65 |
| COc1ccc([C@H]2CC(=O)C=C(/C=C/c3ccc(C(F)(F)F)cc3)C2)cc1 | -62.9 |
| C=CCc1cccc2cc(C(=O)N3CCN(c4ccccn4)CC3)c(=O)oc12 | -38.9 |
| Clc1ccc(C2[C@H]3CN(CC4CCCCC4)[C@H](c4ccccc4)C34CC2(c2cccnc2)C4)cn1 (stereo partly shown) | -26.1 |
| Cc1ccccc1CNC(=O)Nc1cccs1 | 3.67 |
| Cc1nnc(SCC(=O)Nc2cccc(N)c2)n1-c1ccccc1 | -10.1 |
| O=C1Nc2ccc(Br)cc2C(c2ccc(Cl)cc2)=NC1O (stereo not shown) | -56.5 |
| CC[C@@H]1CC=C[C@H]2[C@H]1C(=O)N(Cc1ccccc1)[C@H]2c1ccc(OC)c(Cl)c1 | 10.6 |
| CSc1ccc(CN2CCCC(N3CCN(c4ccccc4)CC3)C2)cc1 (stereo not shown) | -64.2 |
| CCCCN(CCCC)C(=O)/C=C/c1cccc([N+](=O)[O-])c1 | -68 |
| NCC(c1ccccc1Cl)c1c[nH]c2ccccc12 (stereo not shown) | 12.8 |
| CCCCC12CN3CCN(CC(C3)/C1=N\NC(=O)c1ccccc1N)C2 | -70.8 |
| Cc1ccc(S(=O)(=O)N2CCC(C(=O)N3CCC[C@H]3C(=O)NCC(C)C)CC2)cc1 | 13.8 |
| CC(C)CCN1C(=O)c2ccc(C(=O)OCC(=O)N(C)C3CCS(=O)(=O)C3)cc2C1=O (stereo not shown) | -8.41 |
| COc1ccc(Cn2c(C(F)(F)F)ccc(C(N)=O)c2=O)cc1 | 1.62 |
| COc1ccc(S(=O)(=O)N2CCC(C(=O)c3ccc4c(c3)OCCO4)CC2)cc1 | -6.76 |
| COc1ccc(CN(Cc2cc3ccc(C)cc3[nH]c2=O)Cc2nnnn2C2CCCC2)cc1 | -21.4 |
